Among all 480,000 compounds or so, about 740 (0.15%) were called active. No stated cut-off is given here; in the data, active means activity change below about -30%; inconclusive means mostly about -25% to -30%; inactive means weaker than that. The sample as a whole holds a higher share of actives than the screen did.
Molecular target: L-lactate dehydrogenase A chain (Homo sapiens) (UniProt P00338)
Experiment: qHTS assay for inhibitors of human lactate dehydrogenase;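 further: values are at about 110 or 230 µM; plate controls were DMSO wells for no effect and wells without enzyme for full effect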
Settings: purified LDHA, NADH/diaphorase-resazurin fluorescence; active compounds read low
Text: LDH is a key glycolytic enzyme that catalyzes the final step in the glycolytic pathway, reducing pyruvate to lactate and regenerating NAD+ equivalents necessary for continued glycolysis. LDHA has been linked to the carcinogenesis and malignancy in numerous forms of cancers and many other diseases. Consequently, both pharma and academia have invested in significant research efforts to identify small molecule therapeutics. Such attempts have been stalled or abandoned due to limited success in discovering potent and drug-like inhibitors that can be utilized to validate LDHA in vivo as a drug target, a necessary step toward advancing such a molecule towards the clinic Towards this goal we designed and performed a quantitative high-throughput screening (qHTS) campaign to discover novel compounds that are potent inhibitors of LDHA enzyme activity and cancer cell line growth.
The assay was optimized to 1536-well plates. Briefly, 3 µL of human lactate dehydrogenase 5 (#A38558H, Meridian Life Science, Inc., Memphis, TN) in LDH assay buffer (200 mM Tris HCl pH 7.4, 100 microM EDTA and 0.01% Tween-20) was added to a black solid bottom 1536-well assay plate (Greiner Bio-One) using a BioRAPTR FRD dispenser (Beckman Coulter, Brea, CA). A 1536-well pintool dispenser outfitted with 20 nL pins (Wako Automation, San Diego, CA) was used to transfer 23 nL of DMSO-solubilized compound (both library and vehicle controls) to each 1536-well assay plate. Following compound transfer, 1 µL of substrate solution containing NADH and sodium pyruvate (Sigma-Aldrich, St. Louis, MO) in LDH assay buffer was dispensed via BioRAPTR FRD to initiate the reaction. Final concentrations in the 4 microL reaction volume were 2 nM LDHA enzyme, 0.06 mM NADH and 0.2 mM sodium pyruvate. Following a 5 minute incubation period at room temperature, 1 µL of detection reagent (C. kluyveri diaphorase (Sigma-Aldrich) and resazurin sodium salt (Sigma-Aldrich) in LDH assay buffer) was added to a total volume of 5 µL. Final concentrations of detection reagents were 0.133 mg/mL diaphorase and 37 µM resazurin. Plates were immediately transferred to a ViewLux microplate imager (PerkinElmer, Waltham, MA), and any resulting resorufin fluorescence was measured (ex540, em590 nm) at 0 and 20 minutes. Fluorescence was normalized using enzyme-free and DMSO-treated control wells on each plate.

| SMILES | activity change |
| --- | --- |
| Cc1c(C(N)=O)[n+](=O)c2ccccc2n1[O-] | -7.73% (inactive) |
| C/C(=N\NC(=O)c1ccc(C(C)(C)C)cc1)C(C)C | 11.2% (inactive) |
| Cc1[nH]n(-c2nc(-c3ccccc3)cs2)c(=O)c1CC(=O)Nc1cccc(Cl)c1 | -4.25% (inactive) |
| Fc1ccc(-n2c(Cc3ccccc3)nnc2SCc2ccc(Br)cc2)cc1 | 11.5% (inactive) |
| CCc1ccc(NC(=O)CSc2nccn2Cc2ccccc2OC)cc1 | 8.74% (inactive) |
| CSc1ccc(Cl)c(C(=O)OCC(=O)N2CCNC2=O)c1 | -5.09% (inactive) |
| N#C/C(=C/c1ccccc1)c1ccc(C(F)(F)F)cn1 | -3.61% (inactive) |
| Cc1ccc(-c2ccccc2N)cc1 | -2.5% (inactive) |
| CN(Cc1ccc(Cl)cc1)C(=O)Cn1nnn(-c2cccs2)c1=O | -0.86% (inactive) |
| O=C1C2C3C=CC(C3)C2C(=O)N1c1ccc(S(=O)(=O)Nc2nccs2)cc1 (configuration not stated) | -9.54% (inactive) |
| COc1ccc(NC(=O)CN(C)C(=O)c2nc(-c3ccccc3)oc2C)cc1 | 7.53% (inactive) |
| Cc1cccc(N2CCN(Cc3ncc(-c4ccc(Cl)cc4)o3)CC2)c1 | 6.83% (inactive) |
| Cc1ccc2oc(C(=O)Nc3ccccc3F)cc(=O)c2c1 | 7.9% (inactive) |
| O=C1CCCC2=C1C(c1cccnc1)CC(=O)N2c1ccccc1C(F)(F)F (configuration not stated) | 0.301% (inactive) |
| CCc1nc2nc(C)cc(Nc3ccc(F)c(Cl)c3)n2n1 | -6.31% (inactive) |
| O=C(Cc1ccsc1)NCCc1ccccc1 | -0.295% (inactive) |
| CCCCOc1ccc(C(=O)NO)cc1 | 12.4% (inactive) |
| Cc1cc(C)c(/C=N/NC(=O)c2ccccc2)c(C)c1 | 4.2% (inactive) |
| COc1ccc(OCCOC(=O)c2nn(C)c(=O)c3ccccc23)cc1 | 0.361% (inactive) |
| CC(=O)Nc1cccc(NC(=O)c2cnn(-c3ccccc3F)c2C(F)(F)F)c1C | 9.39% (inactive) |
| CC/C(=C(/c1ccccc1)c1ccc(OCC[N+](C)(C)C)cc1)c1ccccc1 | -30.9% (active) |
| CN(C(=O)c1cnc(N2CCOCC2)c2ccccc12)C1CCCCC1 | 3.81% (inactive) |
| Cn1c(/C(C#N)=C2/CCCCCN2)nc2ccccc21 | 1.28% (inactive) |
| O=[N+]([O-])c1cc(S(=O)(=O)Nc2ccccc2NS(=O)(=O)c2cccs2)ccc1Cl | 13.9% (inactive) |

| SMILES | activity change |
| --- | --- |
| Cn1c(=O)n(C)c2cc(SCc3ccco3)c(NC(=O)c3ccc(C(C)(C)C)cc3)cc21 | -5.57% (inactive) |
| COCCN1C(=O)C(=O)/C(=C(/O)c2ccc3c(c2)OCCO3)C1c1cccc(O)c1 (configuration not stated) | 9.53% (inactive) |
| CC(=O)c1ccccc1NC(=O)c1ccccc1Cc1ccccc1 | -24.1% (inactive) |
| Cc1ccc(C)c(-n2c3c(cc(C#N)c2=O)C(=O)CC(c2ccccc2)C3)c1 (configuration not stated) | -0.429% (inactive) |
| Cc1ccccc1CSc1nc(=O)c2c(n1C)NC(=O)CC2c1ccc(OCC(N)=O)cc1 (configuration not stated) | 2.91% (inactive) |
| O=C(NCc1ccco1)NNc1nc2c(-c3ccccc3)nnn2c2ccccc12 | 0.688% (inactive) |
| CCCn1c(SC(C)C(=O)c2ccc(Cl)cc2)n[nH]c1=O (configuration not stated) | 1.73% (inactive) |
| CCCn1nc(C(=O)Nc2ccc(OC)c(NC(C)=O)c2)c2ccccc2c1=O | -2.1% (inactive) |
| COc1ccc(CNS(=O)(=O)c2ccc(-c3ccc(=O)[nH]n3)s2)cc1 | -1.99% (inactive) |
| Clc1cc(Cl)c(N/N=C/c2ccc(Br)cc2)c(Cl)c1 | 1.46% (inactive) |
| CCCn1c(N)c(-c2csc(Nc3ccc(F)cc3)n2)c(=O)n(C)c1=O | 2.91% (inactive) |
| Cc1cc(N2CCC(C)CC2)n2nc(-c3ccccc3)nc2n1 | 7.05% (inactive) |
| CC(OC(=O)c1cccc(-n2cnnn2)c1)C(=O)Nc1ccc(N2CCOCC2)cc1 (configuration not stated) | 6.53% (inactive) |
| COc1cccc(CNC(C)C(=O)Nc2ccc(S(=O)(=O)N3CCCC3)cc2)c1 (configuration not stated) | -0.452% (inactive) |
| CCN(CC)S(=O)(=O)c1ccc(C)c(NS(=O)(=O)c2cccc(C#N)c2)c1 | -34.7% (active) |
| c1coc(CNc2ccc3c(c2)ncn3C2CCCCC2)c1 | 13.3% (inactive) |
| CCN(CC(=O)Nc1cccc(S(=O)(=O)N2CCCCC2)c1)Cc1ccccc1 | -5.08% (inactive) |
| CN1CCN(CCCCOc2ccccc2-c2ccccc2)CC1 | -36.2% (active) |
| Cc1cc(CNC(=O)NCc2coc(-c3cccs3)n2)ccc1F | -5.62% (inactive) |
| Cn1c(SCC(=O)Nc2cccc(F)c2)nc2c(=O)[nH]cnc21 | 11% (inactive) |
| CCN(CC)CCNC(=O)c1ccc2nc(C)c(C)nc2c1 | 1.31% (inactive) |
| CN1CCN(CCC2(Cc3ccccc3)CCOC(C)(C)C2)CC1 (configuration not stated) | -4.19% (inactive) |
| CCNC(=O)CN1CCN(C(C(=O)O)c2c[nH]c3ccc(OCc4ccccc4)cc23)CC1 (configuration not stated) | -6.48% (inactive) |

Reference: PubChem BioAssay AID1347041 (National Center for Advancing Translational Sciences (NCATS), 2019)
